Only some compounds are listed: those with a hit (about 3% of all), similar ones and a draw of the others.
EWS-Fli inh: EWS/Fli transcriptional activity inhibition | A673 NR0B1-luciferase reporter, viability-normalised | inhibition, % at 12.6 µM | 0.67% of 350,000 active | AID 651661;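 active means mean inhibition of at least 50% after viability correction, with every replicate also passing that limit; inconclusive means mean reaches 50% but only one of two replicates passes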;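 further: firefly luciferase signal divided by Alamar Blue viability fluorescence both relative to DMSO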
ABHD5 PLIN5 PPI: inhibitors of human ABHD5-perilipin-5 interaction; inhibition, % at 4 µM; 0.78% of 360,000 active; AID 602281; Q00G26+Q8WTS1; Split G. princeps luciferase complementation, luminescence, 4 h;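 active means inhibition above the mean inhibition across every tested compound plus 3 SD, cut at about 22% in these data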;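 further: 0% = DMSO only wells and the 100% control is not disclosed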
Target sequence (Q00G26 whole entry, looked up): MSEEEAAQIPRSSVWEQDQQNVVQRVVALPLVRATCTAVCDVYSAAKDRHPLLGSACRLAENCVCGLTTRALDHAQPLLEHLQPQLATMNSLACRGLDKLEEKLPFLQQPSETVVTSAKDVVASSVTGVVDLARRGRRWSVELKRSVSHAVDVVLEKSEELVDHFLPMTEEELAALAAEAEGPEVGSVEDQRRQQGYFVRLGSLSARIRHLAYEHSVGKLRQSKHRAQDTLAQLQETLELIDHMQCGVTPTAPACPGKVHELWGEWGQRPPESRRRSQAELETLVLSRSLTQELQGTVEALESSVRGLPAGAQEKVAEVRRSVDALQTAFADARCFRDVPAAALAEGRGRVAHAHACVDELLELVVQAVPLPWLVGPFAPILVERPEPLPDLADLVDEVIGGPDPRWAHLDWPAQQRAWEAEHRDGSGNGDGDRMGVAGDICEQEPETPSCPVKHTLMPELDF
Target sequence (Q8WTS1 whole entry, looked up): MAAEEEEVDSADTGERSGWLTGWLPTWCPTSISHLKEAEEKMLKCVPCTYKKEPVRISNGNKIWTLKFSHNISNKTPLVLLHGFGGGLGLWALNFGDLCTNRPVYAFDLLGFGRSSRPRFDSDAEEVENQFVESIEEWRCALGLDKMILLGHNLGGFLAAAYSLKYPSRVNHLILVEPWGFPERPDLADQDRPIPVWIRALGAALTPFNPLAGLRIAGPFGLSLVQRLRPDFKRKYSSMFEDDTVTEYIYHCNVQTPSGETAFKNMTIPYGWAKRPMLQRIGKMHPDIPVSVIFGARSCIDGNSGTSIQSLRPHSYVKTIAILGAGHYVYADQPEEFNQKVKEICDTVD
PAX8 reporter: inhibitors of PAX8 transcriptional activity in RMG-I cells; RMG-I TPO-luciferase reporter, SteadyGlo, 24 h; inhibition, % at 12.6 µM; 1.2% of 360,000 active;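 active means mean replicate inhibition at least 60% with every replicate also reaching 60%; inconclusive means only one of the two criteria is met; inactive means mean below 60% and not all replicates reaching 60%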;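 further: luciferase light reporting Pax8 driven TPO promoter activity; plate controls were median of neutral control wells for no effect and mitoxantrone controls for full effect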
MITF TRPM1 inh: reduces MITF-dependent TRPM1 promoter luciferase signal. SK-MEL-5 TRPM1 promoter luciferase, 24 h. inhibition, % at 12.5 µM. 0.83% of 330,000 active. AID 488899;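 active means mean inhibition across replicates of 60% or more, whatever share of single replicates reaches that level; inconclusive means some that reach 60%, reason not given; inactive means mean inhibition across replicates below 60%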
Peg3 prom inh: Peg3 promoter activity inhibition; HeLa PEG-Prom luciferase reporter, luminescence, overnight; inhibition, % at 20 µM; 1.7% of 360,000 active;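 active means inhibition of at least 50% at 20 µM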
Shn3 inh set2: inhibitors of Schnurri-3 3'UTR reporter in osteoblasts. AID 588674. inhibition, % at 12.5 µM. 0.52% of 360,000 active. Clone20 osteoblast Shn3 3'UTR firefly luciferase, 24 h;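 active means mean inhibition of at least 75% with every replicate also reaching 75%; inconclusive means mean inhibition at least 75% but some replicate below; inactive means mean inhibition below 75%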;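 further: 0% = median of neutral control wells and 100% = pilot-screen positive control compound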
The depositor's hits bear a star; ? = inconclusive; . = no result given; ! = not active in a repeat.

SMILES	EWS-Fli inh	ABHD5 PLIN5 PPI	PAX8 reporter	MITF TRPM1 inh	Peg3 prom inh	Shn3 inh set2
O=C(c1ccc2c(c1)OCO2)N1CC(=O)N2[C@H](C1)[C@H](c1ccc(C#Cc3ccccc3)cc1)[C@@H]2CO	-14	.	.	.	.	.
C=CCc1cc(C)ccc1OCCOCCC(C(=O)OCC)C(=O)OCC	3	-2	79*	-5	4	-9
COc1ccc(CNC(=O)C[C@@H]2C=C[C@@H](NC(=O)Nc3ccc4c(c3)OCO4)[C@H](CO)O2)cc1	-4	.	-12	.	.	.
CC(C)[n+]1ccn(C2=C([O-])c3ccccc3C(=O)/C2=N\S(=O)(=O)c2ccccc2)c1	19	-7	30	55	1	-9
O=C(Nc1ccc2nc3n(c(=O)c2c1)CCCCC3)c1cc([N+](=O)[O-])ccc1F	.	8	90*	67*	108*	96*
CC(=O)N1CCN(C(=O)CCc2nc3ccccc3c(=O)[nH]2)CC1	-1	-1	.	5	-3	-2
O=C(CCl)N(c1ccccc1)c1c[nH]c2ccccc12	.	18	.	86*	86*	94*
COC(=O)C1=C(C(=O)OC)[C@@H]2N(Cc3ccccc3)c3ccccc3[C@@]23C[C@@H](C(=O)OC)N(C(=O)COCc2ccccc2)C3=N1	.	0	.	-6	55*	-18
CCN=C1NN=C(c2cc(C)n(Cc3ccco3)c2C)CS1	64*	6	.	80*	39	37
O=C(O)CCCNC(=O)C(c1ccccc1)c1ccccc1	1	-6	164*!	-6	10	-23
CN(C)CC(=O)N[C@@H]1C=C[C@H](CC(=O)O)O[C@H]1CO	-8	.	.	.	.	.
C[C@H](CO)N1C[C@H](C)[C@@H](CN(C)Cc2ccc3c(c2)OCO3)Oc2ccc(NS(=O)(=O)c3ccccc3)cc2CC1=O	16	.	28	.	.	.
CC(=O)Nc1cccc(-c2ccnc3c2CC(C)(C(=O)NCc2ccc(F)c(F)c2)O3)c1 (stereo not drawn)	58*	1	16	.	11	6
COc1ccc(/C=N/NC(=O)c2[nH]nc3c2CCc2ccccc2-3)cc1OC	53*	-3	42	19	-27	-13
Cc1noc(C)c1S(=O)(=O)N(C)C[C@@H]1OCCCC[C@H](C)Oc2ccc(NC(=O)Nc3ccc(F)cc3)cc2C(=O)N([C@H](C)CO)C[C@@H]1C	6	.	61*	.	.	.
COc1cccc(-c2ccc3c(c2)[C@H]2[C@H](CCN2C(=O)c2ccccc2F)[C@H](CO)N3C)c1	0	.	85*	.	.	.
Cc1ccc(NS(=O)(=O)c2ccc(C(=O)NC3CCN(Cc4ccccc4)CC3)cc2)cc1	1	6	14	20	32	85*
C[C@H](CO)N1C[C@H](C)[C@H](CN(C)C(=O)C2CCCCC2)OCCCC[C@H](C)Oc2ccc(NC(=O)Cc3ccccc3)cc2C1=O	-2	.	14	.	.	.
O=c1c2ccccc2sn1-c1cc(S(=O)(=O)N2CCOCC2)ccc1N1CCOCC1	.	97*	.	-4	29	-15
O=S(=O)(c1ccccc1)N1CCN(c2cccc(Cl)c2)CC1	3	0	-30	-4	3	27
CCOC(=O)COc1ccccc1/C=C1/NC(=O)NC1=O	14	-4	-7	14	5	15
C[C@H]1CN([C@@H](C)CO)C(=O)Cc2cc(NC(=O)Nc3ccc4c(c3)OCO4)ccc2O[C@H]1CN(C)S(=O)(=O)c1ccccc1	55*	.	.	.	.	.
C=COC(=O)NC1CCc2cc(OC)c(OC)c(OC)c2-c2ccc(SC)c(=O)cc21 (stereo not drawn)	29	-2	65*	51	-16	-8
C[C@H](CO)N1C[C@H](C)[C@H](CN(C)Cc2ccc(-c3ccccc3)cc2)OCc2cnnn2CCCC1=O	13	.	.	.	.	.
